An excerpt weighted towards active compounds, which were near 11% of everything screened.
AMA1 RON2 block: AMA1-RON2 (P. falciparum) interaction inhibition; AID 720542; AlphaScreen AMA1-biotinylated RON2 peptide binding; hit rate 0.2% among 360,000; Potency, µM (series often up to 58.2 µM), without a hit: top-dose activity change, negative = inhibition, usual class: inhibitors;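 also: 0% = vehicle wells and -100% = peptide control; nearly all actives have a fitted effect of over 45% in size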
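AMA1 (3D7) with his tag at 25 nM final met compounds first, then biotinylated RON2 peptide at 25 nM; detection used donor plus acceptor beads, 10 µg/mL apiece, read by AlphaScreen after 30 min at room temperature.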
Pf growth 96h: inhibits malaria parasite growth, 96 h. AID 504834. P. falciparum luciferase reporter growth, 96 h. hit rate 6.9% among 320,000. Potency, µM (doses to about 28.7 µM), for inactives: top-dose activity change, negative = inhibition, most hits filed as inhibitors
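Plates of compound plus infected erythrocytes (2% hematocrit, 0.05% parasitemia final) incubate 96 hours, 37 C, 5% CO2. Detection reagent added; reduced luminescence from the parasites' luciferase reporter flags inhibition.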
AmpC inh detg: inhibitors of E. coli AmpC beta-lactamase with detergent; P00811; AmpC hydrolysis of nitrocefin, absorbance 480 nm, 0.01% Triton; Potency, µM (titrated, usually from 114 µM), for inactives: top-dose activity change, negative = inhibition, usual class: inhibitors; hit rate 0.041% among 370,000;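 also: 0% = no-compound wells and -100% = no-enzyme wells; nearly all actives have a fitted effect of over 25% in size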
Target sequence (P00811 whole entry, looked up): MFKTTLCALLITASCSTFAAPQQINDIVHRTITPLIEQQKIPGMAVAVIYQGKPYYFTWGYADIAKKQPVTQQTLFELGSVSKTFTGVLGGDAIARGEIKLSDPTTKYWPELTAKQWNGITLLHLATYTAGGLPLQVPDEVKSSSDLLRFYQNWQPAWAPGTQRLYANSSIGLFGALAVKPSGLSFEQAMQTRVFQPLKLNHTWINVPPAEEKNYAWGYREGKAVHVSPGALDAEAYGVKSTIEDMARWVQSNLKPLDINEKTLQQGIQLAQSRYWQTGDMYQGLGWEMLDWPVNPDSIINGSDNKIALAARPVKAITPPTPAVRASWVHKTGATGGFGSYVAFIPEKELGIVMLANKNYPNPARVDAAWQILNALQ
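20 mM phosphate pH 7.0 + 0.01% (detergent screen) or 0.0001% Triton X-100; 5.3 nM AmpC reagent; cpd preinc 15 min RT; nitrocefin (800 uM stock) to start; A480 q20 s × 4 min; Activity was normalised to no-enzyme and no-compound control wells.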
Pf growth 48h: P. falciparum growth inhibition at 48 hours (one generation). P. falciparum luciferase growth in erythrocytes, 48 h. Potency, µM (highest dose often 28.7 µM), inactives show top-dose activity change, negative = inhibition, most hits filed as inhibitors. hit rate 5.9% among 310,000. AID 504832
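Luciferase-expressing parasites in RBCs, 2% Hct / 0.1% parasitemia final; RPMI 1640 + 0.5% Albumax; 37 C, 5% CO2, one generation; luminescence read-out, lower signal = inhibition.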
HCV inh: inhibitors of hepatitis C virus infection; Huh7.5.1 HCVcc-Cre infection, luciferase reporter, 44 h; Potency, µM (titrated, usually from 41.8 µM), without a hit: top-dose activity change, negative = inhibition, most hits filed as inhibitors; hit rate 3.4% among 340,000; AID 651820
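HCVcc-Cre virus at an moi near 0.5 was added right after compound to cells cultured 4 h from seeding (1,000 cells/well). Luciferase activity was determined 44 h later, 15 min after substrate addition at RT.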
AmpC inh no detg: inhibitors of E. coli AmpC beta-lactamase without detergent; P00811; AmpC nitrocefin hydrolysis, absorbance 480 nm, 0.0001% Triton; Potency, µM (top dose mostly 57.1 µM), for inactives: at the top dose activity change, negative = inhibition, usual class: inhibitors; hit rate 0.52% among 330,000;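 also: plate controls were no compound for no effect and no enzyme for full effect; nearly all actives have a fitted effect of over 20% in size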
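AmpC (5.3 nM in the dispensed reagent) in 20 mM phosphate pH 7.0 with 0.01% (detergent screen) or 0.0001% Triton X-100 was preincubated with compounds for 15 min at room temperature. Nitrocefin was then added from an 800 uM solution, and hydrolysis was followed at 480 nm.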
Starred values were filed as active, the others as inactive; u = inconclusive; x = no result given; [ ] = remark or other dose. Calls follow the shape of the dose curve; as a rule, active = well fitted curve in the direction sought with a large enough effect; inconclusive = small, poorly fitted or top-dose-only effect, or another doubt; inactive = no such curve, though single readings can be large; an effect the other way counts as inactive or inconclusive. Unless noted, % is scaled to controls: 0 for no effect and ±100 for the full control effect; potency is read from the fitted curve at half-maximal effect.

SMILES	AMA1 RON2 block	Pf growth 96h	AmpC inh detg	Pf growth 48h	HCV inh	AmpC inh no detg
Cc1ccc(Cl)c2sc(NC(=O)CS(=O)(=O)c3ccc(Cl)cc3)nc12	x	x	-2%	x	x	x
Cc1cccc(C(=O)NCCc2csc(C)n2)c1	3%	16%	-11%	13%	26%	3.5µM*
Cc1ccccc1OCCNc1cc(N2CCNCC2)ccc1[N+](=O)[O-]	x	0%	7%	u	x	-5%
COc1cccc(CNC(=O)Cn2nc(C)c3c(C)n(-c4ccc(C)cc4)nc3c2=O)c1OC	-11%	u	0%	8%	-10%	-10%
Cc1cccc(CN2CCN(c3ccc(Cl)cc3)CC2)c1	-15%	u	u	32%	-13%	-11%[11.4 µM]
O=C(Nc1ccccc1)c1ccccc1OCc1ccc(F)cc1	5%	68%	-14%	-4%	u	-35%
CC1=CC(C)[C@@H]2COC(c3ccc(O)cc3)[C@H]1C2C (stereo partly specified)	-1%	9.3µM*	-9%	u	-6%	-42%
Cc1cccc(C(=O)N[C@H](C(=O)Nc2cc(S(=O)(=O)N3CCCCC3)ccc2C)C(C)C)c1	-1%[2.32 µM]	u	-13%	u	-8%	-16%
COc1ccccc1C(=O)Nc1ccccc1OCc1cc(=O)n2ccccc2n1	x	x	18%	x	x	x
CCOC(=O)c1c(NC(=O)CN2CCN(S(=O)(=O)c3cc(Cl)ccc3Cl)CC2)sc(C(=O)N(C)C)c1C	2%	x	x	x	11µM*	x
COc1ccccc1CN(Cc1cc2cc(C)ccc2[nH]c1=O)Cc1nnnn1CC1CCCO1 (stereo unspecified)	-13%	10µM*	u	7.4µM*	-1%	95%
COc1ccc(-c2nc(C)c(CCNC(=O)c3cc(OC)c(OC)c(OC)c3)s2)cc1OC	x	x	-5%	x	x	x
Cc1cnccc1CN(C)Cc1cn(C)nc1-c1cccc(Cl)c1	32%	20%	6%	u	-12%	76%
CCc1ccc(NC(=O)CCn2c(=O)c3cccn3c3ccccc32)cc1	0%	-15%	-3%	u	11µM*	-43%
O=C(COc1ccccc1)Nc1cc(C(F)(F)F)ccc1N1CCCC1	10%	-6%	-3%	u	u	-16%
COc1ccc(-n2nc(C(=O)N(C)c3cc(Cl)ccc3OC)c3c4ccccc4n(C)c3c2=O)cc1	x	x	-4%	x	x	x
CCOC(=O)c1c(-c2ccc(C)cc2)csc1NC(=O)c1cc(=O)c2ccc(C)cc2o1	x	x	-8%	x	x	x
Cc1cc2cc(CN(CCCN3CCOCC3)C(=O)NC3CCCCC3)c(=O)[nH]c2cc1C	-8%	240%	-2%	4.7µM*	u	149%
COc1cc(OC)cc(C(=O)NNC(=O)NC2CCCCC2)c1	41%	10µM*	u	-9%	15%	-22%
CCn1cc(C(=O)O)c(=O)c2cc(S(=O)(=O)N(C)C)ccc21	1%	105%	1%	38%	14%	-23%
CC1(C)Cc2c(cnn2-c2ccccc2)C(NC(=O)C2(C(N)=O)CC2)C1 (stereo unspecified)	-3%	-7%	4%	9.3µM*	25%	42%
N#CCSc1nc(Nc2ccc3c(c2)OCO3)c2ccccc2n1	-7%	-5%	-12%	u	8.9µM*	-35%
Cc1cc2c(cc1C)N(C(=O)CCl)CCN2C(=O)CCl	-17%	x	x	x	4µM*	x
Cc1ccc2oc(=O)n(CCOc3ccccc3C)c2c1	2%	9%	8%	2.6µM*	-20%	-26%
O=C(CSc1nnc(Cn2nnc(-c3ccccc3)n2)n1-c1ccccc1)Nc1ccccc1	-4%	u	u	u	u	-15%
SMILES	AMA1 RON2 block	Pf growth 96h	AmpC inh detg	Pf growth 48h	HCV inh	AmpC inh no detg
CCC(C)c1ccc2oc(-c3ccc(NC(=O)c4ncn[nH]4)cc3)nc2c1 (stereo unspecified)	73%	x	-13%	u	7%	-17%
CC(=O)N1c2ccc(S(=O)(=O)NCC3CCC(C(=O)N(C)Cc4ccccc4)CC3)cc2CC1C (stereo unspecified)	1%	u	-2%	13µM*	u	137%
CCCCn1c(N)c(N(CC(C)C)C(=O)c2cccc(S(=O)(=O)N(C)c3ccc(C)cc3)c2)c(=O)[nH]c1=O	6%	u	-14%	6.6µM*	10%	-29%
Cc1ccc(-c2cc(C(=O)NCCc3ccccc3)c3ccccc3n2)cc1C	x	x	3%	x	x	x
CCC(O)(C(=O)Nc1ccccc1C(F)(F)F)c1ccccc1OC (stereo unspecified)	11%	-33%	-8%	u	1%	4%
COc1ccc(C(=O)Nc2cccc(C(=O)O)c2)cc1S(=O)(=O)N1CCCC1	0%	1%	u	119%	14%	-20%
CC(=O)c1c(C)[nH]c(C(=O)OCc2ccc(F)cc2Cl)c1C	-3%	u	u	67%	u	-16%
COc1ccc([C@@H]2[C@@H]3C(=O)N(C(C)(C)C)C(=O)[C@@H]3[C@]3(CC(C)C)C(=O)N(c4cccc(Br)c4)C(=O)N23)cc1	0%	3.7µM*	u	u	-9%	79%
